Drawing on publication PMC8384837, “Expanding the binding specificity for RNA recognition by a PUF domain”, this text covers binding signal for nine sequences.

Where a chain is given by its changes, count along the chain named.

Holding throughout (test): yeast three-hybrid, YBZ-1, SC-Leu-His + 0.5 mM 3-AT, 4 days
What all share (conditions): tags: N-Gal4 AD-HA kept; label: inside an RPR1-promoter hybrid RNA with tandem MS2 sites; ssRNA

One assay deals with PUM1 PUF domain R1-RRK (Homo sapiens, UniProt Q14671 828-1176, S863R;Q867K). Put shortly: (§1)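 The interaction score is the log change in variant frequency from input to selection. Scores were computed in log2 with a pseudocount of 1 for absent variants, using Illumina sequencing of PCR-amplified repeat regions. The input came from four days on SC-Leu and the selection from four days on SC-Leu-His + 0.5 mM 3-AT. The cells were strain YBZ-1 (LexA–MS2 coat fusion, HIS3 reporter) co-expressing Pumilio-1 PUF domain libraries and matching RNA elements from a centromeric plasmid.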

Another assay deals with PUM1 PUF domain R4-NFS (Homo sapiens, UniProt Q14671 828-1176, H972F;Q975S). The essentials:
as §1

In another assay the target is T1, PUM1 PUF domain R6-GFA (Homo sapiens, UniProt Q14671 828-1176, N1043G;Y1044F;Q1047A).
T1 sequence: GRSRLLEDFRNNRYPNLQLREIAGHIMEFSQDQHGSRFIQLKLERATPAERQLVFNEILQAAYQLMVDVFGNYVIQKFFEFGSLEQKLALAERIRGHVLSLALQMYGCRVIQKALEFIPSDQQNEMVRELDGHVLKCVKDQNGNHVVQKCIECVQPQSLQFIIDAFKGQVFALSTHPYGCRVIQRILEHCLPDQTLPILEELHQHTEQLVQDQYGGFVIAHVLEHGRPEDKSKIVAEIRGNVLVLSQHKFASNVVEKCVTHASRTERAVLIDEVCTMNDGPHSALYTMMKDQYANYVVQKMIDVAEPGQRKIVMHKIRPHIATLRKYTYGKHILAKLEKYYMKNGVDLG
The essentials: as §1

Another assay deals with T2, PUM1 PUF domain R6-MYS (Homo sapiens, UniProt Q14671 828-1176, N1043M;Q1047S).
T2 sequence: T1 sequence with G216M, F217Y, A220S
The essentials:
as §1

A further assay concerns the target PUM1 PUF domain R5-PMG (Homo sapiens, UniProt Q14671 828-1176, C1007P;R1008M;Q1011G). The essentials: as §1
For the next assay, the target named is PUM1 PUF domain R8-RHE (Homo sapiens, UniProt Q14671 828-1176, N1122R;Y1123H;Q1126E). The essentials:
as §1

Another assay has as its target PUM1 PUF domain R3-LSR (Homo sapiens, UniProt Q14671 828-1176, C935L;R936S;Q939R). The essentials:
as §1

The target in a further assay is PUM1 PUF domain R3-LFA (Homo sapiens, UniProt Q14671 828-1176, C935L;R936F;Q939A). Put shortly:
as §1

The target in a further assay is PUM1 PUF domain R7-RML (Homo sapiens, UniProt Q14671 828-1176, S1079R;N1080M;E1083L). Put shortly:
as §1

Turning to “GGCUAGAACUAGUGGAUCCCCCGGCGCCCGGCGGCUCGAGCCCGGGUAAGUGUAAAUUGUCUGCAUGCCGCCGGGCGCCAUGCCUGCAGGUCGACUCUAGAAAACAUG”, the binding signal with PUM1 PUF domain R1-RRK is 2.68 log2 enrichment (interaction score).
The same measure, in the same setting: in the case of “GGCUAGAACUAGUGGAUCCCCCGGCGCCCGGCGGCUCGAGCCCGGGUAAGUGUAAAUCGUCUGCAUGCCGCCGGGCGCCAUGCCUGCAGGUCGACUCUAGAAAACAUG” it was 2.94 log2 enrichment (interaction score).
For “GGCUAGAACUAGUGGAUCCCCCGGCGCCCGGCGGCUCGAGCCCGGGUAAGUGUAUAUAGUCUGCAUGCCGCCGGGCGCCAUGCCUGCAGGUCGACUCUAGAAAACAUG”, in the assay with PUM1 PUF domain R4-NFS, the binding signal is 3.51 log2 enrichment (interaction score).
“GGCUAGAACUAGUGGAUCCCCCGGCGCCCGGCGGCUCGAGCCCGGGUAAGUGUAAAUAGUCUGCAUGCCGCCGGGCGCCAUGCCUGCAGGUCGACUCUAGAAAACAUG”: the binding signal was 2.37 log2 enrichment (interaction score) with PUM1 PUF domain R6-GFA, 4.63 log2 enrichment (interaction score) in the assay with PUM1 PUF domain R6-MYS, 0.4 log2 enrichment (interaction score) with PUM1 PUF domain R5-PMG and 2.1 log2 enrichment (interaction score) in the assay with PUM1 PUF domain R8-RHE.
On to “GGCUAGAACUAGUGGAUCCCCCGGCGCCCGGCGGCUCGAGCCCGGGUAAGUGUUAAUAGUCUGCAUGCCGCCGGGCGCCAUGCCUGCAGGUCGACUCUAGAAAACAUG”, for which the binding signal with PUM1 PUF domain R5-PMG was 3.73 log2 enrichment (interaction score).
Regarding “GGCUAGAACUAGUGGAUCCCCCGGCGCCCGGCGGCUCGAGCCCGGGUAAGUGUAAGUAGUCUGCAUGCCGCCGGGCGCCAUGCCUGCAGGUCGACUCUAGAAAACAUG”, the binding signal in the assay with PUM1 PUF domain R3-LSR is 5.61 log2 enrichment (interaction score); in the assay with PUM1 PUF domain R3-LFA it was 4.36 log2 enrichment (interaction score).
Taken in the same sequence, the figures for “GGCUAGAACUAGUGGAUCCCCCGGCGCCCGGCGGCUCGAGCCCGGGUAAGUGUAAUUAGUCUGCAUGCCGCCGGGCGCCAUGCCUGCAGGUCGACUCUAGAAAACAUG” were 4.8 log2 enrichment (interaction score) and 2.26 log2 enrichment (interaction score).
“GGCUAGAACUAGUGGAUCCCCCGGCGCCCGGCGGCUCGAGCCCGGGUAAGUUUAAAUAGUCUGCAUGCCGCCGGGCGCCAUGCCUGCAGGUCGACUCUAGAAAACAUG”: the binding signal with PUM1 PUF domain R7-RML is 2.71 log2 enrichment (interaction score).
As for “GGCUAGAACUAGUGGAUCCCCCGGCGCCCGGCGGCUCGAGCCCGGGUAAGCGUAAAUAGUCUGCAUGCCGCCGGGCGCCAUGCCUGCAGGUCGACUCUAGAAAACAUG”, in the assay with PUM1 PUF domain R8-RHE, the binding signal is 3.02 log2 enrichment (interaction score).
